# Values joined by “and” are separate entries in the source; they are usually repeats but may differ in a detail not shown here. Identical values can stand only once. About 83,000 compounds went through this panel and 20% of them were active in at least one assay; those are over-represented in the sample as a whole.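 Method: cells in 96-well plates; compound added at one concentration; 48 h incubation; percent growth measured; values under 10 scored active.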 Active and inactive are the calls of the source.
# Legend:
# Assay in all cases: NCI-60 one-dose screen, 48 h (100 = growth as untreated, 0 = no growth, -100 = all killed)
# T-47D breast = system: T-47D breast
# BT-549 breast = system: BT-549 breast
# MDA-MB-435 melanoma = system: MDA-MB-435 melanoma
# SW-620 colon = system: SW-620 colon
# MCF7 breast = system: MCF7 breast
# HCT-116 colon = system: HCT-116 colon
# HCC-2998 colon = system: HCC-2998 colon
# KM12 colon = system: KM12 colon
structure (smiles),measurement,setting,value
O=C1OC(Oc2ccc(Br)cc2)(c2ccccc2)c2ccccc21 (centres undefined),growth,T-47D breast; 10 µM unless noted,73.6% (inactive) and 76.6% (inactive)
same,growth,BT-549 breast; 10 µM unless noted,88.4% (inactive) and 120% (inactive)
same,growth,MDA-MB-435 melanoma; 10 µM unless noted,102% (inactive) and 79.5% (inactive)
same,growth,SW-620 colon; 10 µM unless noted,78.6% (inactive) and 66.5% (inactive)
same,growth,MCF7 breast; 10 µM unless noted,89% (inactive) and 101% (inactive)
same,growth,HCT-116 colon; 10 µM unless noted,65.6% (inactive) and 54.6% (inactive)
same,growth,HCC-2998 colon; 10 µM unless noted,102% (inactive) and 87.3% (inactive)
same,growth,KM12 colon; 10 µM unless noted,87.7% (inactive) and 76.3% (inactive)
Cc1ncsc1CCO,growth,T-47D breast; 10 µM unless noted,93.5% (inactive) and 94.4% (inactive)
same,growth,BT-549 breast; 10 µM unless noted,101% (inactive) and 100% (inactive)
same,growth,MDA-MB-435 melanoma; 10 µM unless noted,106% (inactive) and 104% (inactive)
same,growth,SW-620 colon; 10 µM unless noted,108% (inactive) and 101% (inactive)
same,growth,MCF7 breast; 10 µM unless noted,109% (inactive) and 96% (inactive)
same,growth,HCT-116 colon; 10 µM unless noted,112% (inactive) and 102% (inactive)
same,growth,HCC-2998 colon; 10 µM unless noted,101% (inactive) and 109% (inactive)
same,growth,KM12 colon; 10 µM unless noted,110% (inactive) and 98.1% (inactive)
Cc1cc(-c2ccc(NS(=O)(=O)c3ccccc3)c(C)c2)ccc1NS(=O)(=O)c1ccccc1,growth,T-47D breast; 10 µM unless noted,78.7% (inactive) and 105% (inactive)
same,growth,BT-549 breast; 10 µM unless noted,79.7% (inactive)
same,growth,MDA-MB-435 melanoma; 10 µM unless noted,92.5% (inactive) and 102% (inactive)
same,growth,SW-620 colon; 10 µM unless noted,92.2% (inactive) and 108% (inactive)
same,growth,MCF7 breast; 10 µM unless noted,60.4% (inactive) and 82.9% (inactive)
same,growth,HCT-116 colon; 10 µM unless noted,70.7% (inactive) and 101% (inactive)
same,growth,HCC-2998 colon; 10 µM unless noted,100% (inactive) and 110% (inactive)
same,growth,KM12 colon; 10 µM unless noted,72.3% (inactive) and 90.1% (inactive)
CNc1ccc2nc3ccc(=[N+](C)C)cc-3sc2c1,growth,T-47D breast; 10 µM unless noted,-12.4% (active) and -16.3% (active)
same,growth,BT-549 breast; 10 µM unless noted,49.1% (inactive)
same,growth,MDA-MB-435 melanoma; 10 µM unless noted,-63.5% (active) and -47% (active)
same,growth,SW-620 colon; 10 µM unless noted,0.782% (active) and 2.58% (active)
same,growth,MCF7 breast; 10 µM unless noted,-65.8% (active) and -27.2% (active)
same,growth,HCT-116 colon; 10 µM unless noted,-8.61% (active) and -49.3% (active)
same,growth,HCC-2998 colon; 10 µM unless noted,31.5% (inactive) and 33.6% (inactive)
same,growth,KM12 colon; 10 µM unless noted,18.2% (inactive) and 14.2% (inactive)
COc1ccc2c(=O)cc(-c3ccccc3)[nH]c2c1,growth,T-47D breast; 10 µM unless noted,50.7% (inactive) and 57.1% (inactive)
same,growth,BT-549 breast; 10 µM unless noted,48.6% (inactive) and 45.1% (inactive)
same,growth,MDA-MB-435 melanoma; 10 µM unless noted,-46.6% (active) and -12% (active)
same,growth,SW-620 colon; 10 µM unless noted,23.1% (inactive) and 33.3% (inactive)
same,growth,MCF7 breast; 10 µM unless noted,18.2% (inactive) and 14.8% (inactive)
same,growth,HCT-116 colon; 10 µM unless noted,16.7% (inactive) and 8.27% (active)
same,growth,HCC-2998 colon; 10 µM unless noted,17.4% (inactive) and 2.14% (active)
same,growth,KM12 colon; 10 µM unless noted,14.1% (inactive) and 8% (active)
NC(=O)C1CC2C=CC1C2 (centres undefined),growth,T-47D breast; 10 µM unless noted,101% (inactive) and 100% (inactive)
same,growth,BT-549 breast; 10 µM unless noted,93% (inactive) and 112% (inactive)
same,growth,MDA-MB-435 melanoma; 10 µM unless noted,106% (inactive) and 100% (inactive)
same,growth,SW-620 colon; 10 µM unless noted,96.2% (inactive) and 97.5% (inactive)
same,growth,MCF7 breast; 10 µM unless noted,100% (inactive) and 102% (inactive)
same,growth,HCT-116 colon; 10 µM unless noted,92.5% (inactive) and 91.5% (inactive)
same,growth,HCC-2998 colon; 10 µM unless noted,76.5% (inactive) and 110% (inactive)
same,growth,KM12 colon; 10 µM unless noted,112% (inactive) and 105% (inactive)
CC1(c2ccc3ccccc3c2)CCC(=O)O1 (centres undefined),growth,T-47D breast; 10 µM unless noted,103% (inactive)
same,growth,BT-549 breast; 10 µM unless noted,104% (inactive)
same,growth,MDA-MB-435 melanoma; 10 µM unless noted,106% (inactive)
same,growth,SW-620 colon; 10 µM unless noted,108% (inactive)
same,growth,MCF7 breast; 10 µM unless noted,106% (inactive)
same,growth,HCT-116 colon; 10 µM unless noted,111% (inactive)
same,growth,HCC-2998 colon; 10 µM unless noted,109% (inactive)
same,growth,KM12 colon; 10 µM unless noted,106% (inactive)
Nc1ccn(C2OC(CO)C(O)C2O)c(=O)n1 (centres undefined),growth,T-47D breast; 10 µM unless noted,55.5% (inactive) and 58.3% (inactive) and 101% (inactive)
CC(C)(C)c1cc(NC(=O)Cc2ccc(-c3cnc4cc(-c5cnn(CCN6CCOCC6)c5)ccc4n3)cc2)no1,growth,T-47D breast; 10 µM,15.6% (inactive)
same,growth,T-47D breast; 30 µM,25.5% (inactive)
same,growth,BT-549 breast; 10 µM,22% (inactive)
same,growth,BT-549 breast; 30 µM,32.9% (inactive)
same,growth,MDA-MB-435 melanoma; 10 µM,19.1% (inactive)
same,growth,MDA-MB-435 melanoma; 30 µM,19.6% (inactive)
same,growth,SW-620 colon; 10 µM,15.5% (inactive)
same,growth,SW-620 colon; 30 µM,18.8% (inactive)
same,growth,MCF7 breast; 10 µM,35.4% (inactive)
same,growth,MCF7 breast; 30 µM,33.8% (inactive)
same,growth,HCT-116 colon; 10 µM,14.9% (inactive)
same,growth,HCT-116 colon; 30 µM,24.3% (inactive)
same,growth,HCC-2998 colon; 10 µM,40.3% (inactive)
same,growth,HCC-2998 colon; 30 µM,39.4% (inactive)
same,growth,KM12 colon; 10 µM,8.46% (active)
same,growth,KM12 colon; 30 µM,9.72% (active)
CC(C)C(=O)Nc1ccc([N+](=O)[O-])c(C(F)(F)F)c1,growth,T-47D breast; 10 µM unless noted,85.3% (inactive) and 89.6% (inactive)
same,growth,BT-549 breast; 10 µM unless noted,84.7% (inactive) and 85.9% (inactive)
same,growth,MDA-MB-435 melanoma; 10 µM unless noted,87% (inactive) and 99.6% (inactive)
same,growth,SW-620 colon; 10 µM unless noted,93.8% (inactive) and 96.5% (inactive)
same,growth,MCF7 breast; 10 µM unless noted,102% (inactive) and 90% (inactive)
same,growth,HCT-116 colon; 10 µM unless noted,94.8% (inactive) and 92.8% (inactive)
same,growth,HCC-2998 colon; 10 µM unless noted,97.2% (inactive) and 106% (inactive)
same,growth,KM12 colon; 10 µM unless noted,89.3% (inactive) and 98.4% (inactive)
Oc1c(CN2CCCCC2)ccc2cccnc12,growth,T-47D breast; 10 µM unless noted,38.8% (inactive) and 36.4% (inactive)
same,growth,BT-549 breast; 10 µM unless noted,94.7% (inactive) and 63.4% (inactive)
same,growth,MDA-MB-435 melanoma; 10 µM unless noted,63.9% (inactive)
same,growth,SW-620 colon; 10 µM unless noted,44% (inactive) and 44.7% (inactive)
same,growth,MCF7 breast; 10 µM unless noted,38.9% (inactive)
same,growth,HCT-116 colon; 10 µM unless noted,10.1% (inactive) and 15.2% (inactive)
same,growth,HCC-2998 colon; 10 µM unless noted,96.5% (inactive) and 59.7% (inactive)
same,growth,KM12 colon; 10 µM unless noted,44.5% (inactive) and 32.6% (inactive)
